The source made the active and inactive calls. The calls were made as follows: active = hit-call score of the fitted dose curve at least 0.9, where 1 is the maximum; inactive = score below 0.9.
Columns and labels:
Conditions in all cases: mRNA level, 48 h; actives raise or lower the signal
CYP2C9 (gene 1559) = test: LTEA_HepaRG_CYP2C9: Life Technologies and Expression Analysis (LTEA) Assay for CYP2C9 using HepaRG (AID 2283484)
Outline: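 Cells plated 48 h, switched to serum-free induction medium, then treated in duplicate for 48 h at eight concentrations (max 100 uM, 0.5% DMSO). RNA then analysed by qRT-PCR for CYP2C9; curves fitted in both directions relative to DMSO.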

CYP2E1 (gene 1571) = test: LTEA_HepaRG_CYP2E1: Life Technologies and Expression Analysis (LTEA) Assay for CYP2E1 using HepaRG (AID 2283485)
Outline: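 HepaRG cells in serum-free induction medium exposed 48 h to test chemicals, 8 half-log concentrations up to 100 uM in 0.5% DMSO, duplicate. CYP2E1 mRNA by qRT-PCR, normalized to ACTB, GAPDH, POLR2A; bidirectional fit versus DMSO.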

CYP4A11 (gene 1579) = test: LTEA_HepaRG_CYP4A11: Life Technologies and Expression Analysis (LTEA) Assay for CYP4A11 using HepaRG (AID 2283486)
Outline: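 Differentiated HepaRG cells, 48 h after plating, exposed in duplicate for 48 h to 8 half-log concentrations up to 100 uM in 0.5% DMSO in serum-free induction medium. CYP4A11 mRNA measured by TaqMan qRT-PCR, normalized to ACTB, GAPDH and POLR2A.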

[1] = read-out: Cytochrome P450 3A4 (Homo sapiens) (UniProt P08684); test: LTEA_HepaRG_CYP3A4: Life Technologies and Expression Analysis (LTEA) Assay for CYP3A4 using HepaRG (AID 2283487)
Outline: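 In a human hepatic line (HepaRG), duplicate wells were treated 48 h with up to 100 uM chemical in half-log dilutions. Endpoint: CYP3A4 mRNA induction or loss relative to 0.5% DMSO vehicle, by qRT-PCR.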

[2] = read-out: DNA damage-inducible transcript 3 (DDIT3), DDIT3 (gene 1649); test: LTEA_HepaRG_DDIT3: Life Technologies and Expression Analysis (LTEA) Assay for DNA damage-inducible transcript 3 (DDIT3) using HepaRG (AID 2283488)
Outline: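 Differentiated human HepaRG cells in serum-free induction medium were exposed in duplicate for 48 h to 8 concentrations (top 100 uM, half-log steps, 0.5% DMSO). DDIT3 mRNA measured by TaqMan qRT-PCR, normalized to ACTB/GAPDH/POLR2A; bidirectional fit versus DMSO.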

[3] = read-out: Pro-epidermal growth factor (Homo sapiens) (UniProt P01133); test: LTEA_HepaRG_EGF: Life Technologies and Expression Analysis (LTEA) Assay for Epidermal growth factor (EGF) using HepaRG (AID 2283489)
Outline: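 HepaRG cells (~100,000/well, 48 h pre-culture) exposed in duplicate for 48 h in serum-free induction medium to 8 half-log concentrations up to 100 uM in 0.5% DMSO. EGF mRNA by qRT-PCR, normalized to ACTB/GAPDH/POLR2A; bidirectional fit versus DMSO.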

[4] = read-out: Ezrin (EZR), EZR (gene 7430); test: LTEA_HepaRG_EZR: Life Technologies and Expression Analysis (LTEA) Assay for Ezrin (EZR) using HepaRG (AID 2283491)
Outline: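 Gain or loss of EZR mRNA is scored relative to 0.5% DMSO in human HepaRG cultures treated 48 h with test chemicals in duplicate, eight half-log concentrations from 100 uM.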

[5] = read-out: Cytochrome P450 3A7 (Homo sapiens) (UniProt P24462); test: LTEA_HepaRG_CYP3A7: Life Technologies and Expression Analysis (LTEA) Assay for CYP3A7 using HepaRG (AID 2283492)
Outline: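 Differentiated HepaRG cells in serum-free induction medium exposed 48 h in duplicate to 8-point half-log series from 100 uM top in 0.5% DMSO. CYP3A7 mRNA by qRT-PCR, normalized to ACTB/GAPDH/POLR2A, bidirectional fit versus DMSO.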

CYP3A5 (gene 1577) = test: LTEA_HepaRG_CYP3A5: Life Technologies and Expression Analysis (LTEA) Assay for CYP3A5 using HepaRG (AID 2283493)
Outline: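 Differentiated HepaRG cells in serum-free induction medium were dosed 48 h with test chemicals (8-point half-log series, top 100 uM, 0.5% DMSO, duplicate). CYP3A5 mRNA measured by qRT-PCR, normalized to ACTB, GAPDH, POLR2A; bidirectional fit versus DMSO.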

[6] = read-out: Fatty Acid-Binding Protein 1 (FABP1), FABP1 (gene 2168); test: LTEA_HepaRG_FABP1: Life Technologies and Expression Analysis (LTEA) Assay for Fatty Acid-Binding Protein 1 (FABP1) using HepaRG (AID 2283494)
Outline: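 HepaRG, 48 h post-plating switched to serum-free induction medium, then dosed 48 h (duplicate, 8 pts, ≤100 uM, 0.5% DMSO). RNA → Fluidigm TaqMan qRT-PCR, FABP1 normed to ACTB/GAPDH/POLR2A. Bidirectional curve fit vs DMSO.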

[7] = read-out: Cytochrome P450 4A22 (Homo sapiens) (UniProt Q5TCH4); test: LTEA_HepaRG_CYP4A22: Life Technologies and Expression Analysis (LTEA) Assay for Cytochrome P450 4A22 (CYP4A22) using HepaRG (AID 2283495)
Outline: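 Differentiated HepaRG cells in serum-free induction medium exposed 48 h in duplicate to eight half-log concentrations up to 100 uM in 0.5% DMSO. CYP4A22 mRNA quantified by TaqMan qRT-PCR, normalized to ACTB, GAPDH and POLR2A; bidirectional fit versus DMSO.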

[8] = read-out: Cytochrome P450 7A1 (Homo sapiens) (UniProt P22680); test: LTEA_HepaRG_CYP7A1: Life Technologies and Expression Analysis (LTEA) Assay for Cytochrome P450 7A1 (CYP7A1) using HepaRG (AID 2283496)
Outline: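 Gene expression endpoint in human HepaRG liver cells treated for 48 h with test chemicals (up to 100 uM, 0.5% DMSO). Values come from bidirectional concentration-response fitting versus DMSO.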

[9] = read-out: Glutathione S-Transferase (GSTA2), GSTA2 (gene 2939); test: LTEA_HepaRG_GSTA2: Life Technologies and Expression Analysis (LTEA) Assay for Glutathione S-Transferase (GSTA2) using HepaRG (AID 2283497)
Outline: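 HepaRG, 48 h dosing, 8-pt half-log CRC from 100 uM, 0.5% DMSO vehicle, n=2; RNA → Fluidigm TaqMan qRT-PCR; GSTA2 vs ACTB/GAPDH/POLR2A; gain/loss fit vs DMSO.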

[10] = read-out: Glutamate-cysteine ligase catalytic (GCLC), GCLC (gene 2729); test: LTEA_HepaRG_GCLC: Life Technologies and Expression Analysis (LTEA) Assay for Glutamate-cysteine ligase catalytic (GCLC) using HepaRG (AID 2283498)
Outline: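 Read-out is GCLC transcript level by Fluidigm-based TaqMan qRT-PCR, normalized to three housekeeping genes and fitted in both directions relative to 0.5% DMSO. Human HepaRG cells received chemicals for 48 h, up to 100 uM.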

[11] = read-out: growth arrest and DNA damage 45 (GADD45G), GADD45G (gene 10912); test: LTEA_HepaRG_GADD45G: Life Technologies and Expression Analysis (LTEA) Assay for growth arrest and DNA damage 45 (GADD45G) using HepaRG (AID 2283499)
Outline: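 Differentiated human HepaRG cells, 48 h post-plating, exposed 48 h in serum-free induction medium to 8 half-log concentrations (top 100 uM, 0.5% DMSO) in duplicate. GADD45G mRNA measured by Fluidigm TaqMan qRT-PCR, normalized to ACTB, GAPDH, POLR2A; bidirectional fit versus DMSO.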

[12] = read-out: Glutamate-cysteine ligase regulatory (GCLM), GCLM (gene 2730); test: LTEA_HepaRG_GCLM: Life Technologies and Expression Analysis (LTEA) Assay for Glutamate-cysteine ligase regulatory (GCLM) using HepaRG (AID 2283500)
Outline: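 Differentiated human HepaRG cells exposed 48 h in serum-free induction medium to 8-point half-log concentrations (top 100 uM, 0.5% DMSO), in duplicate. GCLM mRNA quantified by qRT-PCR, normalized to ACTB, GAPDH, POLR2A; bidirectional fitting versus DMSO.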

[13] = read-out: Glutathione S-transferase M3 (GSTM3), GSTM3 (gene 2947); test: LTEA_HepaRG_GSTM3: Life Technologies and Expression Analysis (LTEA) Assay for Glutathione S-transferase M3 (GSTM3) using HepaRG (AID 2283501)
Outline: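 Differentiated human HepaRG cells were exposed in duplicate for 48 h in serum-free induction medium, 8 points from 100 uM top in half-log steps, 0.5% DMSO. GSTM3 mRNA was measured by TaqMan qRT-PCR, normalized to ACTB, GAPDH and POLR2A; bidirectional fit versus DMSO.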

[14] = read-out: Heat shock 70 kDa protein 1 (HSPA1A), gene 3303; test: LTEA_HepaRG_HSPA1A: Life Technologies and Expression Analysis (LTEA) Assay for Heat shock 70 kDa protein 1 (HSPA1A) using HepaRG (AID 2283502)
Outline: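 Differentiated human HepaRG cells in serum-free induction medium were exposed in duplicate for 48 h to eight concentrations (top 100 uM, half-log steps, 0.5% DMSO). HSPA1A mRNA was quantified by qRT-PCR, normalized to ACTB, GAPDH and POLR2A, and fitted bidirectionally against DMSO.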

[15] = read-out: Hypoxia-inducible factor 1-alpha (Homo sapiens) (UniProt Q16665); test: LTEA_HepaRG_HIF1A: Life Technologies and Expression Analysis (LTEA) Assay for Hypoxia-inducible factor 1 (HIF1A) Trancription factor using HepaRG (AID 2283503);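 also: HIF1A transcript by TaqMan qRT-PCR normalized to ACTB GAPDH and POLR2A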
Outline: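 HepaRG, 48 h exposure, 8-pt half-log series from 100 uM, 0.5% DMSO vehicle, duplicates. Readout: HIF1A transcript by qRT-PCR (Fluidigm array), housekeeping-normalised. Bidirectional curve fit vs DMSO baseline.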

[16] = read-out: Early growth response protein 1 (EGR1) transcription factor, EGR1 (gene 1958); test: LTEA_HepaRG_EGR1: Life Technologies and Expression Analysis (LTEA) Assay for Early growth response protein 1 (EGR1) transcription factor using HepaRG (AID 2283490)
Outline: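 Read-out is EGR1 mRNA level by qRT-PCR, normalized to three housekeeping genes and analysed for gain or loss of signal against 0.5% DMSO. Source cells: human HepaRG, treated 48 h at up to 100 uM in half-log dilutions.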

Measured: AC50

Sequence of Hypoxia-inducible factor 1-alpha (Homo sapiens) (Q16665 whole entry, looked up): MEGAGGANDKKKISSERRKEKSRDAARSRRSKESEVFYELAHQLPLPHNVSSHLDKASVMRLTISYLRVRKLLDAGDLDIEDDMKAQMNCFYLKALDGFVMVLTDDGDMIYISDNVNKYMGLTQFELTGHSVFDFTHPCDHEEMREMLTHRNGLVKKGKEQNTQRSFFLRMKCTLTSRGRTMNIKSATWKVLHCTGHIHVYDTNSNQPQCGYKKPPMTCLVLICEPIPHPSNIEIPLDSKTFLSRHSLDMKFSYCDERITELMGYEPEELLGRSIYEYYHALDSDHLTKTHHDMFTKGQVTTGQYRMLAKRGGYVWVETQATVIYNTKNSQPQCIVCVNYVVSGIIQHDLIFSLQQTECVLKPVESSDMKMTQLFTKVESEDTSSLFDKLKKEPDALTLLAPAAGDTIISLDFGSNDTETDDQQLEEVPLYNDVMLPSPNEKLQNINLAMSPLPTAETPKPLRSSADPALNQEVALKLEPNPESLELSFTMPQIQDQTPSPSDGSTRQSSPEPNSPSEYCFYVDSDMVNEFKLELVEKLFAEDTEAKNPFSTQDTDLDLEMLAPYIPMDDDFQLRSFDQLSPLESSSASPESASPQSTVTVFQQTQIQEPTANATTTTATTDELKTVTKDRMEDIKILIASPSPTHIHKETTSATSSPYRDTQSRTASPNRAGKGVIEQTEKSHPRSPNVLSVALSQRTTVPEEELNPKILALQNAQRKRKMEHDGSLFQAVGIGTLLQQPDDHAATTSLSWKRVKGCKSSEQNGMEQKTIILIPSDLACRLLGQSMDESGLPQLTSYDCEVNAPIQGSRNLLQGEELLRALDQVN
Sequence of Cytochrome P450 3A7 (Homo sapiens) (P24462 whole entry, looked up): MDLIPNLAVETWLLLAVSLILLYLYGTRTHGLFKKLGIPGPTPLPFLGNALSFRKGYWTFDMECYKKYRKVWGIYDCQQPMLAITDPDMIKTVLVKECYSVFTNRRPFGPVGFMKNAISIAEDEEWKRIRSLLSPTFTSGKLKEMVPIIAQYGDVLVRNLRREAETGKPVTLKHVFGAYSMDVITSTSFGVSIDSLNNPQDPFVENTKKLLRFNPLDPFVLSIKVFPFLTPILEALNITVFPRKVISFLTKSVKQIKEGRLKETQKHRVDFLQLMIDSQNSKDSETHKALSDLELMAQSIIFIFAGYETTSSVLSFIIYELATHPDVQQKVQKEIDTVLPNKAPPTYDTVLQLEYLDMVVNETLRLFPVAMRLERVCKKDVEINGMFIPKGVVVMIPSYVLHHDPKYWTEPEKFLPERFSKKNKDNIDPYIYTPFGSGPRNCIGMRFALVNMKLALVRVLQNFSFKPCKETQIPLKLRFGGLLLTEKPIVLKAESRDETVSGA
Sequence of Cytochrome P450 3A4 (Homo sapiens) (P08684 whole entry, looked up): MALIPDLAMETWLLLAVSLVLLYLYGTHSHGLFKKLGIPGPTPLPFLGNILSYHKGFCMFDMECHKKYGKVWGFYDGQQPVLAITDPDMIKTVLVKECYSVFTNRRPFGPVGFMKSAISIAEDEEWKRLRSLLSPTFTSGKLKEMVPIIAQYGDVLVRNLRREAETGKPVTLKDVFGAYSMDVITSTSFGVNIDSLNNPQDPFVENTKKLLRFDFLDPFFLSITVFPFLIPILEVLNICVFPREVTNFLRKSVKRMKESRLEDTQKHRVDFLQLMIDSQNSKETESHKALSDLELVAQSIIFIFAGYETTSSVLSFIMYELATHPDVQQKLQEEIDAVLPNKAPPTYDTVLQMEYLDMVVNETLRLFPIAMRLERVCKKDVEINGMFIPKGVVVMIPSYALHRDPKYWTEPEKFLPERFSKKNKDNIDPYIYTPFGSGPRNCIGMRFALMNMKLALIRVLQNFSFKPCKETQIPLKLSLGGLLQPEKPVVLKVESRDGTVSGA

Cc1cccc2ccccc12
not listed: [16]
inactive: all other assays above

O=CCCCC=O
active: [12] 0.236 µM
not listed: [1]
inactive: all other assays above

Clc1ccccc1C(c1ccccc1)(c1ccccc1)n1ccnc1
active: CYP2C9 (gene 1559) 93.4 µM | CYP2E1 (gene 1571) 11.3 µM | CYP4A11 (gene 1579) 15.8 µM | [2] 86.5 µM | [3] 15.8 µM | [16] 71.5 µM | [6] 18.1 µM | [7] 15.7 µM | [8] 28.5 µM | [9] 50 µM | [10] 63 µM | [11] 28 µM | [12] 24.2 µM
inactive: [4] | [5] | CYP3A5 (gene 1577) | [13] | [14]

CCCCCCCCCCCCO
not listed: [1] | [8]
inactive: all other assays above

Cc1ncc(CO)c(CO)c1O
not listed: [1] | [15]
inactive: all other assays above

CN(C[C@@H](CC[N+]12CCC(C3CCCCC3)(CC1)CC2)c1ccc(Cl)c(Cl)c1)C(=O)c1cc(C(F)(F)F)cc(C(F)(F)F)c1
inactive: [3] | [4] | [11]
active: CYP2C9 (gene 1559) 12.9 µM | CYP2E1 (gene 1571) 13.7 µM | CYP4A11 (gene 1579) 21.1 µM | [2] 12.1 µM | [16] 54.4 µM | [5] 28.6 µM | CYP3A5 (gene 1577) 68.8 µM | [6] 12.5 µM | [7] 22.4 µM | [9] 34.2 µM | [10] 60.9 µM | [12] 91.2 µM | [13] 15.8 µM | [14] 71.9 µM | [15] 50 µM
